In PubChem BioAssay (NCI) one finds growth inhibition data, which are given here for 21 compounds.

Test [1] is described as follows: NCI Yeast Anticancer Drug Screen. Data for the rad50 strain (AID 155).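 Note: 0% = growth of vehicle-only cultures of the same strain.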 The note with it: S. cerevisiae rad50 strain growth inhibition; at 50.0 µM; active compounds read high. In short, it runs like this: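 Inhibition values express reduced yeast growth in compound-treated cultures relative to vehicle-treated controls.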
Test [2] can be described thus: NCI Yeast Anticancer Drug Screen. Data for the mec2-1 strain (AID 157). Particulars: S. cerevisiae mec2-1 strain, at 50.0 µM, active compounds read high. The method, boiled down:
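Using mec2-1 yeast: add compound, measure growth, express inhibition versus vehicle-treated cultures.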

Test [3] can be described thus: NCI Yeast Anticancer Drug Screen. Data for the sgs1 mgt1 strain (AID 161).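 Note: 0% = growth of cultures given vehicle only.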 The note with it: S. cerevisiae sgs1 mgt1 strain, at 50.0 µM, active compounds read high. In short, it runs like this: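 This yeast growth screen uses a strain with defined DNA-repair lesions; compound-treated growth is compared with vehicle-treated growth.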
A short description of test [4]: NCI Yeast Anticancer Drug Screen. Data for the cln2 rad14 strain (AID 165).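 Note: 0% = growth equal to vehicle treated cultures.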 Particulars: S. cerevisiae cln2 rad14 strain, at 50.0 µM, active compounds read high. The method, boiled down: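 Yeast strain cln2 rad14, bearing defects in cell cycle control and DNA repair, serves as the test system; values reflect growth inhibition compared with vehicle.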
Test [5] can be described thus: NCI Yeast Anticancer Drug Screen. Data for the bub3 strain (AID 167). Particulars: S. cerevisiae bub3 mutant strain, at 50.0 µM, active compounds read high. In short, it runs like this: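 Steps: expose the mutant yeast strain to compound; grow alongside vehicle-treated cultures; measure growth; express inhibition against the vehicle cultures.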
Test [6] can be described thus: NCI Yeast Anticancer Drug Screen. Data for the mlh1 rad18 strain (AID 175). The note with it: S. cerevisiae mlh1 rad18 strain growth inhibition; at 50.0 µM; active compounds read high. In short, it runs like this:
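Steps: expose repair-defective yeast to compound; measure growth; express inhibition against vehicle-treated controls.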

This is part of a sample that, as a whole, favours compounds with a hit. Of some 79,000 tested, about 15% had one in any assay. A number with no mark means an inactive call. Active and inactive are the calls of the source. Cut-off read from the data, not from the text of the source: active = growth inhibition above about 70%; inactive = the rest.

For `CCN(CC)CC(c1ccccc1)C(C)(O)c1ccccc1` (stereo unspecified), the growth inhibition in test [1] is -2%; in test [2], -10.1%; in test [3] it was -8%; in test [4], 10.9%; in test [5], 27.4%; in test [6], -22.4%.

In the case of `CCOC(=O)c1cc2c(nc1NCc1ccccc1)C(=O)CCCC2`, the growth inhibition in test [1] is 7.95%; in test [2], 22%; in test [3], 30.8%; in test [4], 10.3%; in test [5], 26.4%; in test [6], 17.6%.

Take `CC1(O)CC(C(F)(F)F)(C(F)(F)F)OC1=O` (stereo unspecified): the growth inhibition in test [1] was -20.9%; in test [2], -42.7%; in test [3], -7.75%; in test [4], -28.9%; in test [5], -2.25%; in test [6] it was -13.9%.

For the compound `O=C(NC(=S)Nc1ccc(S(=O)(=O)c2ccc(NC(=S)NC(=O)c3ccccc3)cc2)cc1)c1ccccc1`, the growth inhibition in test [1] was -28.5%; in test [2], -32.6%; in test [3] it was -7.8%; in test [4], 8.75%; in test [5] it was -32.1%; in test [6], -12.6%.

As to `Cc1cccc(C)c1OC(=O)Nc1ccccc1`, the growth inhibition in test [1] was 3.75%; in test [2] it was -18.6%; in test [3] it was 4.3%; in test [4], -46.5%; in test [5] it was 9.7%; in test [6], -8.95%.

`CCCCCc1nnc2n1N=C(c1ccc(Cl)cc1)CS2`: the growth inhibition is -26.6% in test [1]; -13.9% in test [2]; -2.5% in test [3]; 4.1% in test [4]; -17.6% in test [5]; 3.5% in test [6].

Consider `Nc1nc(Sc2ccc([N+](=O)[O-])c3nonc23)c2ncn(C3OC(CO)C(O)C3O)c2n1` (stereo unspecified), for which the growth inhibition in test [1] is -0.7%; in test [2] it was -11.3%; in test [3], 3%; in test [4], 26.6%; in test [5] it was -6.3%; in test [6] it was 11.9%.

As to `O=C(Nc1ccccc1[N+](=O)[O-])OCc1ccccc1`, the growth inhibition was -10.7% in test [1]; 10.4% in test [2]; 13.5% in test [3]; 10.1% in test [4]; 1.6% in test [5]; 8.2% in test [6].

As to `N#C/C(=C\c1ccccc1Br)C(=O)c1ccccc1`, the growth inhibition in test [1] is 15.2%; in test [2], 6.15%; in test [3], -3.35%; in test [4] it was 11.4%; in test [5], -12.8%; in test [6], -14.3%.

For `OC(CNc1ncccn1)(c1ccccc1)c1ccccc1`, the growth inhibition is -0.25% in test [1]; -24.8% in test [2]; -0.7% in test [3]; 13% in test [4]; 8.8% in test [5]; -17.1% in test [6].

`Cc1cccc(C(=O)NN)c1O`: the growth inhibition was -1.7% in test [1]; -14.7% in test [2]; -6.25% in test [3]; 5.7% in test [4]; 23.9% in test [5]; 22.2% in test [6].

On to `CCc1cccc(C)c1NC(=O)C1=C(C)NC(C)=C(C(=O)Nc2c(C)cccc2CC)C1c1ccc([N+](=O)[O-])cc1`, for which the growth inhibition was 40.8% in test [1]; 34.2% in test [2]; 42.2% in test [3]; 18.4% in test [4]; 36.9% in test [5]; 46.7% in test [6].

With `CC1(C)CC(=O)C(/C=N/C(=S)NCc2ccccc2)=C(O)C1`, the growth inhibition is -35.4% in test [1]; -49.1% in test [2]; -16% in test [3]; 14.4% in test [4]; -2.45% in test [5]; -20.8% in test [6].

Turning to `CCn1cc(C(=O)CCP(=O)(OC)OC)c2ccccc21`, the growth inhibition in test [1] is 7.5%; in test [2] it was -22.2%; in test [3], 3.6%; in test [4], -12.8%; in test [5] it was 5.15%; in test [6], -0.25%.

Consider `Cc1cc2c(c3c1C(=O)CC3)CCCC2(C)C`, for which the growth inhibition in test [1] is 9.3%; in test [2] it was 3.9%; in test [3], 2.75%; in test [4], -6.2%; in test [5], 2.15%; in test [6], -1.8%.

Regarding `CCn1c(=O)c2[nH]c(Br)nc2n(CC)c1=O`, the growth inhibition is 1.95% in test [1]; -0.6% in test [2]; 5.95% in test [3]; -6.85% in test [4]; 0.3% in test [5]; -9.45% in test [6].

As to `O=C(COc1ccc(Cl)cc1)OCCCl`, the growth inhibition was 10% in test [1]; 8.3% in test [2]; 9.1% in test [3]; 0.35% in test [4]; 9.3% in test [5]; 8.3% in test [6].

`CC(=O)Nc1cccc(/C=C/c2ccc([N+](=O)[O-])cc2)c1`: the growth inhibition in test [1] was 52.8%; in test [2], 42.6%; in test [3], 53%; in test [4], 32.5%; in test [5] it was 46.4%; in test [6], 89.2% (active).

Take `CCN(CC)CCOC(=O)OCCN(CC)CC`: the growth inhibition in test [1] is -13.5%; in test [2], -12.1%; in test [3], -7.3%; in test [4] it was 4.45%; in test [5] it was 17.9%; in test [6] it was -38.8%.

Turning to `COc1ccc(-c2cc(C(=O)N/N=C/c3ccc([N+](=O)[O-])cc3)c3ccc(C)cc3n2)cc1OC`, the growth inhibition is 43.6% in test [1]; 13.7% in test [2]; 39.1% in test [3]; 14.6% in test [4]; -1.05% in test [5]; 46.9% in test [6].

On to `BrC1CCC(Br)C(Br)CCC1Br` (stereo unspecified), for which the growth inhibition in test [1] was 46.5%; in test [2], 54.9%; in test [3], 55.1%; in test [4] it was 31.8%; in test [5] it was 60%; in test [6], 70.4% (active).
